Assay outcomes (PubChem)
Most compounds without a hit are left out; they make up all but 2.4% or so of the library.
D2 ag-1: activates the human D2 dopamine receptor | P14416 | HEK293 T-REx D2 cells, calcium flux agonist mode | activation, % at 2 µM | 340,000 tested, 0.53% active;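 active = activation over 3 SD above normal in the single-dose calcium agonist read, cut at about 30% in these data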; also: 0% is about no effect
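Tetracycline-induced HEK293 Trex cells with D2 receptor force-coupled to calcium signaling, plated overnight at 30 C and loaded with no-wash calcium dye. Calcium flux read kinetically for 180 s after compound addition; responses flag agonists.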
D2 PAM-1: D2 dopamine receptor (human) potentiation. HEK293 T-REx D2, calcium flux, EC20 dopamine potentiation. P14416. potentiation, % at 10 µM. AID 485347. 340,000 tested, 0.34% active;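 active = potentiation over 3 SD above the plate norm, cut at about 30% in these data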; also: 0% is about no effect
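Potentiation of an EC20 dopamine calcium response is measured in a force-coupled, tetracycline-inducible Hek293 Trex D2 line. Compound-only kinetic reads over 180 s flag agonists before dopamine addition.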
D2 PAM-2: human D2 receptor positive allosteric modulation; potentiation, % (concentration not given with the values); DiscoveRx D2 beta-arrestin cells, luminescence, 90 min; 100% = 57 uM dopamine signal; 360,000 tested, 0.23% active; in the data active = potentiation above about 50%; inconclusive = mostly about 30% to 49%
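PathHunter D2 cells, attached overnight at 37 deg C, received compound in DMSO plus dopamine at EC20 (50 nM final) for 90 min at 37 deg C. Beta-arrestin recruitment was read as luminescence after 1 h with detection reagent at ambient temperature.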
D2 ag-2: agonists of human D2 dopamine receptor (beta-arrestin); P14416; DiscoveRx PathHunter D2 beta-arrestin, luminescence, 90 min; 100% = 57 uM dopamine signal; activation, % (concentration not given with the values); 360,000 tested, 0.084% active; AID 624465; in the data active = activation above about 40%; inconclusive = between about 15% and that limit
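DiscoveRx PathHunter D2 beta-arrestin cells (2,100/well) attached overnight, then compound-stimulated 90 min at 37 C in HBSS/10 mM HEPES/0.1% Tween-20 buffer; beta-galactosidase complementation read by luminescence after 1 h at ambient temperature. Dopamine 57 uM final (EC100) as control.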
D2 antag: antagonizes the human D2 dopamine receptor | P14416 | HEK293 TREx D2 cells, calcium flux, dopamine EC80 | inhibition, % at 10 µM | 340,000 tested, 2% active; in the data active = inhibition above about 30%; inactive = below that, where a call was filed; also: 0% is about no effect
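Measurement of antagonist activity uses fluorescent calcium dye in inducible HEK293 T-REx D2 cells: 10 s baseline, compound addition with 180 s read, EC80 dopamine addition with a further 180 s read.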
D3 arrestin ag: activates human D3 dopamine receptor beta-arrestin recruitment; shares compounds with D2 ag-1; DiscoveRx D3 beta-arrestin cells, luminescence, 90 min; Potency, µM (highest dose often 76.9 µM), for inactives: at the highest dose activation, usual class: activators; 2,300 tested, 4% active; AID 720506;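 also: potency is read from the fitted curve at half-maximal effect; 100% = dopamine control response; nearly all actives have a fitted effect of over 70% in size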
Target sequence (P35462 whole entry, looked up): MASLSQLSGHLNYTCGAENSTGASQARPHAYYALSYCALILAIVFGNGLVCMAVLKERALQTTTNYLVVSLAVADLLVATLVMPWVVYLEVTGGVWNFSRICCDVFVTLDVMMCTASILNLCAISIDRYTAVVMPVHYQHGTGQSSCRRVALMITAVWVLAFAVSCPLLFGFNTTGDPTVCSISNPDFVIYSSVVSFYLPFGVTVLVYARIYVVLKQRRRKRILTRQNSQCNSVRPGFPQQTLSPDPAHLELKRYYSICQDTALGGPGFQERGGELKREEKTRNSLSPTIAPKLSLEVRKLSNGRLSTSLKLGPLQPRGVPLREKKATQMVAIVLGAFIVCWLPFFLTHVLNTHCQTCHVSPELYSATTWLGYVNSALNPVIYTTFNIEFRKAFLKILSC
D2 ag-3: activates human D2 dopamine receptor in D3 counterscreen | shares compounds with D2 ag-1 | DiscoveRx PathHunter D2 beta-arrestin, luminescence, 90 min; response scale: percent relative to full dopamine signal | Potency, µM (highest dose often 76.9 µM), inactives show top-dose activation, hits mostly activators | 2,300 tested, 5.9% active | AID 720507; also: potency is read from the fitted curve at half-maximal effect; % of control where 0% means no effect; nearly all actives have a fitted effect of over 70% in size
An asterisk follows results filed as active; ? = inconclusive; / = not tested or not shown. Unless noted, calls follow the shape of the dose curve; as a rule, active = well fitted activation curve with a large enough effect; inconclusive = small, poorly fitted or top-dose-only effect; inactive = flat fitted curve, though single readings scatter.

SMILES	D2 ag-1	D2 PAM-1	D2 PAM-2	D2 ag-2	D2 antag	D3 arrestin ag	D2 ag-3
COc1ccc(OCCOCCN2CCN(C)CC2)cc1	-0.3	-10.5	-1.7	-2.1	-3.4	/	/
CC1CCN(Cc2cnc(Cl)s2)CC1	1.5	0.4	-0.8	-2.7	-12.8	/	/
CCOC(=O)CCNC(=O)N1CCC(CCOc2ccccc2)(C(=O)OCC)CC1	/	/	-1.1	0.8	/	/	/
OC(c1cc(-c2ccc(C(F)(F)F)cc2)nc(C(F)(F)F)c1)C1CCCCN1 (stereo not given)	10.1	-3.4	-42.9	?	-5.8	?	?
Cc1cccc(C)c1NC(=S)NCCc1ccc(O)c(O)c1	57.5*	-19.6	7.2	4.8	67.3*	-8.5%	?
Cc1ccc(NC(=O)N2CCN(c3nnc(C)c4c(C)n(-c5ccccc5)nc34)CC2)cc1Cl	1.5	-1.2	/	/	/	/	/
OCCN(CCO)Cc1csc2ccccc12	35.0*	-4.1	-16.1	-4.5	-3.1	-7.7%	-3.2%
O=C(CSCc1c[nH]c(=O)[nH]c1=O)OCC(=O)c1ccc(Br)cc1	/	/	-12.5	-9.3	/	-14.9%	-7.0%
Cc1ccc(C(=O)N2CCN(Cc3ccc4c(c3)OCO4)CC2)o1	/	/	-34.7	3.1	/	11.2%	5.7%
COc1ccc(CNC(=O)CCc2c(C)nc3nc(CNC(=O)OC(C)(C)C)nn3c2C)cc1	0.5	/	/	/	/	/	/
Cc1ccc(C)c(CN2C(=O)c3ccccc3S(=O)c3ccc(C(=O)NCCc4ccc(Cl)cc4)cc32)c1 (stereo not given)	0.5	7.6	/	/	/	/	/
Cc1ccc(NC(=S)N2CCN(c3ccccn3)CC2)c(C)c1	34.1*	-9.8	-1.4	-2.5	30.9*	2.5%	3.2%
CC(NCc1ccccc1)C1COc2ccccc2O1 (stereo not given)	37.7*	-18.9	-21.0	4.1	29.0	11.3%	4.1%
CC(c1ccccc1)n1c(-c2cccs2)nc2c(c(=O)c3ccccc3n2C)c1=O (stereo not given)	2.2	20.4	-9.2	-2.4	9.0	-10.2%	-4.5%
CC(=O)COC(=O)C1CCN(S(=O)(=O)c2cc([N+](=O)[O-])ccc2Cl)CC1	0.3	-3.3	14.2	-1.6	-9.5	/	/
O=C(Nc1ccc(C(=O)NCCCN2CCN(c3ccc(F)cc3)CC2)cc1)C1=CSCCO1	68.6*	-25.4	-52.5	10.6	69.3*	-14.5%	25.1%
O=C(CSc1nnc(-c2ccccc2)n1-c1ccc(Cl)cc1)N/N=C/c1ccccc1C(=O)O	-1.0	-6.0	7.2	2.1	6.2	/	/
Brc1ccc(CN2CCN(c3ccccc3)CC2)o1	72.0*	-18.7	-12.8	8.5	50.5*	6.6%	22.9%
CCN(Cc1ccccc1)C(c1cccs1)c1nnnn1C1CCCCC1 (stereo not given)	-0.1	1.9	-30.4	-4.4	8.4	/	/
COC(=O)c1ccsc1NC(=O)CSc1nnnn1-c1ccccc1SC	0.4	37.5*	-3.6	0.8	-0.5	/	/
COc1ccccc1Cn1c(C2CC(=O)N(c3ccccc3OC)C2)nc2ccccc21 (stereo not given)	6.0	-0.6	/	/	/	/	/
CC(=O)c1ccc(N2CCN(C(=O)c3cccc(Oc4ccccc4)c3)CC2)cc1	1.2	-5.2	-1.6	7.3	35.3*	/	/
CCN(CC)CCCN=C1N[C@@H](c2ccccc2)C(C(=O)OC)=C(C)N1CC	76.7*	-25.3	-6.1	-1.7	12.2	-2.8%	-2.9%
FC(F)(F)c1cccc(NC(=S)N2CCN(c3ccccn3)CC2)c1	24.3	-11.9	-7.3	-5.0	1.5	3.6%	4.3%
Clc1ccc(N=C2SCC3CCCCN23)cc1 (stereo not given)	-0.4	-17.7	-3.5	-2.5	5.5	/	/
SMILES	D2 ag-1	D2 PAM-1	D2 PAM-2	D2 ag-2	D2 antag	D3 arrestin ag	D2 ag-3
CCCC(=O)N1c2nc(-c3ccco3)nn2C2(CCCCC2)[C@@H]2CCCC[C@@H]21	1.0	19.6	/	/	/	/	/
COc1cccc(CN2CCC(C(=O)N3CCN(c4ccccc4F)CC3)CC2)c1OC	26.8	8.6	-8.2	3.5	-13.6	1.8%	7.9%
O=C(O)CNC(=O)c1ccc(NC(=O)/C(=C/c2ccccc2)NC(=O)c2ccco2)cc1	1.1	3.1	-10.7	-6.4	2.8	/	/
COc1ccc(C(C)C)cc1S(=O)(=O)NCc1ccccn1	0.1	6.2	-0.3	-4.2	-11.7	/	/
FC(F)(F)c1cc(-c2ccccc2)nc(NC2CCCC2)n1	58.4*	-9.6	-5.1	-2.6	10.9	-7.4%	-0.7%
CC(=O)c1cccc(NC(=O)[C@H](Cc2ccccc2)N2Cc3ccccc3C2=O)c1	-1.5	10.6	/	/	/	/	/
O=C(NCCCN1CCN(c2ccccc2F)CC1)C1CCC(=O)N1C1CCCC1 (stereo not given)	72.2*	-17.0	-4.5	4.2	66.4*	8.8%	?
c1ccc(N2CCN(Cc3cnc(N4CCOCC4)s3)CC2)cc1	63.0*	-40.0	-13.5	-10.0	38.3*	7.4%	?
CC(C)(C)OC(=O)N1CCC(NC(=O)c2[nH]cnc2C(=O)Nc2ccc(Cl)cc2)CC1	1.1	5.7	-16.0	-1.2	1.4	-1.6%	-2.3%
Cc1ccc(OCC(O)CN2CCN(c3ccccc3)CC2)cc1 (stereo not given)	45.7*	-22.8	-10.6	2.7	62.2*	17.4%	4.9%
O=C(CCNC(=O)c1ccc(Cl)cc1)NCCCN1CCOCC1	-0.2	-9.5	-1.3	-2.9	-18.4	-5.8%	-5.5%
O=C(c1ccc2c(c1)N(Cc1ccccc1F)C(=O)c1ccccc1S2(=O)=O)N1CCC(Cc2ccccc2)CC1	-1.0	3.6	/	/	/	/	/
CN=c1scc(-c2ccc(F)cc2)n1/N=C/c1ccc(O)c(O)c1	31.9*	/	?	102.9*	76.2*	12.6µM*	31.6µM*
CCN(CC)C(=O)c1[nH]cnc1C(=O)N[C@@H](C)C(=O)OC(C)(C)C	4.7	-7.5	-10.8	-2.7	28.8	-5.3%	-4.4%
COc1cc2c(C#CCCO)c(-c3ccc(C#N)cc3)oc(=O)c2cc1OC	-0.5	-9.7	-0.1	0.5	26.3	8.3%	-1.4%
Cc1nc2ccn(Cc3ccccc3)c(=O)c2cc1C(=O)Nc1ccc(F)cc1Cl	-1.0	-10.4	/	/	/	/	/
CCOc1ccccc1CNC(=O)CN1C(=O)CCCc2ccccc21	/	-1.9	/	/	/	/	/
CC(/C=C/c1ccccc1)=N\NC(=S)NC(C)C	31.2*	-17.2	-22.5	-9.0	2.3	-3.8%	-5.8%
COc1ccc(/C(N)=N/OC(=O)c2cccc([N+](=O)[O-])c2)cc1	-0.6	-3.6	24.9	7.9	13.0	/	/
COc1cccc(S(=O)(=O)NC2CCN(C#N)C2)c1 (stereo not given)	-0.3	4.6	/	/	0.5	-6.4%	-2.0%
Cc1ccc(Nc2ncnc3onc(C)c23)cc1Cl	0.1	-11.9	/	/	/	/	/
COC(=O)[C@@H](N)Cc1ccc(O)c(O)c1	73.8*	-20.7	-5.9	-7.8	80.9*	?	20.5%
